SENP8 block-1 – blocks human SENP8 cleavage of Nedd8 substrate | Q96LD8 | recombinant SENP8, Nedd8 substrate fluorescence | inhibition, % at 20 µM | actives 0.64% (n = 360,000) | AID 602440; in the data active = inhibition mostly above about 40%, no sharp cut-off; inactive = mostly below about 27%
SENP7 block – inhibitors of human SENP7 protease | Q9BQF6 | recombinant SENP7, Z-RLRGG-aminoluciferin luminescence, 40 min | inhibition, % at 5 µM | actives 1.5% (n = 330,000) | AID 434973;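 active = inhibition above about 50% at the single test dose, limit read from the data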;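 also: plate controls were DMSO with enzyme for no effect and no enzyme buffer wells for full effect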
Target sequence (Q9BQF6 706-1050 limits assumed): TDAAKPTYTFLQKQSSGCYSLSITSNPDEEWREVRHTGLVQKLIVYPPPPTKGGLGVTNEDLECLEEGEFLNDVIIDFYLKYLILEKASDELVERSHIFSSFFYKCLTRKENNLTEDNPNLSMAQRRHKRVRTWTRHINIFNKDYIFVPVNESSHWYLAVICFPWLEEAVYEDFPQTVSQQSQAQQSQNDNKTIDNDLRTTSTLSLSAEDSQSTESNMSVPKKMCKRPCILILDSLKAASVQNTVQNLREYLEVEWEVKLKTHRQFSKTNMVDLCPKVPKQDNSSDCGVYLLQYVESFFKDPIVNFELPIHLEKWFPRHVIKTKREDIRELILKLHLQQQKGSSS
HSP90 refold inh – HSP90 refolding inhibition in rabbit reticulocyte lysate. actives 0.91% (n = 290,000). luciferase refolding luminescence, 3 h. inhibition, % at 5.6 µM. AID 1789;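 active = inhibition above the screen-wide mean plus 3 SD, computed separately per campaign, cut at about 16% in these data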;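 also: 0% = DMSO wells and 100% = 60 µM geldanamycin wells; inhibitors lower the luminescence because luciferase stays unfolded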
SENP8 block-2 – blocks the human protease SENP8; Q96LD8; purified SENP8, Z-RLRGG-aminoluciferin cleavage, luminescence; inhibition, % at 10 µM; actives 1.2% (n = 330,000); AID 2540; in the data active = inhibition above about 50%
SENP6 inh – inhibitors of human SENP6 protease | inhibition, % at 10 µM | actives 1.8% (n = 330,000) | Q9GZR1 | Recombinant SENP6 catalytic domain, aminoluciferin luminescence;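 active = inhibition above about 50% at the single tested dose, limit read from the data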;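 also: plate controls were DMSO wells with enzyme for no effect and DMSO wells lacking enzyme for full effect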
SENP8 confirm – confirmation of human SENP8 protease inhibitors | Recombinant SENP8, Z-RLRGG-aminoluciferin luminescence, 60 min | actives 40% (n = 6,200) | shares compounds with SENP7 block | AID 488912 | inhibition, % at 12.5 µM;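 active = mean inhibition across replicates above about 50%, limit read from the data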
SENP6 confirm – human SENP6 inhibition, confirmed; shares compounds with SENP7 block; recombinant SENP6, Z-RLRGG-aminoluciferin luminescence; inhibition, % at 12.5 µM; actives 58% (n = 6,200); AID 488915
SENP7 confirm – confirmation of human SENP7 protease inhibitors; actives 69% (n = 6,200); recombinant SENP7, Z-RLRGG-aminoluciferin luminescence, 40 min; shares compounds with SENP7 block; inhibition, % at 12.5 µM
Casp3 SENP sel – inhibits human caspase-3 in SENP selectivity test; shares compounds with SENP7 block; actives 60% (n = 6,200); inhibition, % at 12.5 µM; purified caspase-3, Z-DEVD-aminoluciferin luminescence, 60 min; AID 488918;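 active = mean inhibition above about 50%, limit read from the data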;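 also: plate controls were enzyme with DMSO for no effect and wells without caspase-3 for full effect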
Target sequence (P42574 28-227 limits assumed): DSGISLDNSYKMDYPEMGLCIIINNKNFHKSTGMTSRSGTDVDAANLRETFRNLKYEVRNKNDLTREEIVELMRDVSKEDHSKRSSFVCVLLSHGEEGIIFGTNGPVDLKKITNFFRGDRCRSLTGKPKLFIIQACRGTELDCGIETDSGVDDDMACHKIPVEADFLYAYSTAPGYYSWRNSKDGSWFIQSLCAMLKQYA
Luc interf – counter-screen for SENP inhibitors: luminescence interference; actives 39% (n = 6,200); inhibition, % at 12.5 µM; shares compounds with SENP7 block; Pre-incubated SENP8/Z-RLRGG-aminoluciferin, luciferase luminescence interference; AID 488919;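 active = mean inhibition above about 50% when retested at one dose, limit read from the data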;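 also: plate controls were DMSO wells with completed reaction for no effect and substrate without enzyme for full effect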
Starred values were filed as active, the others as inactive; nt = no result given. This is a sample that favours compounds with a hit; in the whole collection about 2.7% have one here.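 The calls were made as follows, unless noted: active = mean inhibition above about 50% in the one-dose retest (limit read from the data); inactive = the rest.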

SMILES	SENP8 block-1	SENP7 block	HSP90 refold inh	SENP8 block-2	SENP6 inh	SENP8 confirm	SENP6 confirm	SENP7 confirm	Casp3 SENP sel	Luc interf
O=C(/C=C/Nc1cccc([N+](=O)[O-])c1)c1cccs1	12	62*	-1	35	70*	4	53*	88*	58*	57*
Brc1cccc(-c2nnc(-c3ccccc3)o2)c1	15	79*	5	70*	87*	49	71*	93*	59*	17
O=C(c1ccccc1)N1CCN(c2ccc([N+](=O)[O-])c(NCc3cccnc3)c2)CC1	21	-10	1	-6	-24	nt	nt	nt	nt	nt
O=[N+]([O-])c1ccc(-c2nc3ccc([N+](=O)[O-])cc3[nH]2)cc1	28	76*	-1	68*	85*	3	30	58*	34	50*
C#CCOCCOCCOCCNc1nc(N2CCN(C(=O)Cn3cc(CCO)nn3)CC2)nc(N2CCN(C(=O)[C@H](Cc3ccc(O)cc3)n3cc(CCO)nn3)CC2)n1	6	nt	nt	nt	nt	nt	nt	nt	nt	nt
O=C(Nc1cccc(F)c1)Nc1ccccn1	3	47	-2	28	58*	39	34	75*	54*	24
Cc1cccc2c1OCC/C2=N\NC(=O)COc1ccccc1Cl	-216	73*	-7	-33	-41	8	6	3	-3	-8
CCn1c(CC(=O)Nc2ccc(C)c(Cl)c2)nnc1SCC(=O)Nc1nc(C)cs1	9	4	0	-1	-3	nt	nt	nt	nt	nt
CCOc1ccc(/C=N/NC(=O)c2ccoc2C)cc1OC	6	75*	14	64*	81*	82*	80*	93*	93*	80*
COc1ccc(C(=O)Nc2cccc(C(=O)O)c2)cc1S(=O)(=O)N1CCCC1	3	54*	2	36	51*	38	36	73*	16	9
Cc1ccnc(NC(=O)c2cc3ccccc3oc2=O)c1	9	95*	0	82*	72*	24	30	22	55*	1
Cc1cccc(C(=O)N2CCc3ccccc3C2)c1[N+](=O)[O-]	-2	-4	3	0	-11	nt	nt	nt	nt	nt
C[C@H](CO)N1C[C@H](C)[C@H](CN(C)C(=O)Nc2ccc(N3CCN(C)CC3)cc2)OCc2cnnn2CCCC1=O	12	nt	nt	nt	nt	nt	nt	nt	nt	nt
COc1cccc(-c2csc(N3CCN(CC(=O)NNC(=O)c4ccc(Br)cc4)CC3)n2)c1	5	101*	1	2	-3	-8	-5	3	2	-6
CC(C)NC(=O)c1ccc2c3n(nc2c1)-c1ccccc1CO3	-112	78*	nt	78*	77*	88*	87*	98*	94*	81*
COCCN1C(=O)Cc2c1nc(N)c1c(N)nc(N3CCN(c4ccc(F)cc4)CC3)c(C#N)c21	-453	12	3	-3	-2	nt	nt	nt	nt	nt
O=C1/C(=C\c2ccc(O)c(O)c2)SC(=S)N1Cc1ccccc1	36*	-8	1	47	55*	70*	69*	72*	18	49
O=C(Nc1ccc2c(c1)OCO2)Nc1ccc2c(c1)OCO2	6	39	-4	6	3	nt	nt	nt	nt	nt
O=[N+]([O-])c1ccc2nc(-c3ccccc3)n(OCc3ccc(Cl)cc3)c2c1	15	84*	-4	66*	86*	11	11	11	11	0
O=C(NNC(=S)Nc1cccc2ccccc12)c1cccc(Br)c1	-84	16	0	18	4	nt	nt	nt	nt	nt
C/C(=N\NC(=O)c1cccnc1)c1ccc(C)c([N+](=O)[O-])c1	6	1	2	3	-20	nt	nt	nt	nt	nt
COc1ccc(CCC(=O)N2CCN(S(=O)(=O)c3cccc(C(F)(F)F)c3)CC2)cc1OC	22	-6	nt	-9	-6	nt	nt	nt	nt	nt
O=C(N/N=C/c1ccc2c(c1)OCO2)c1ccc2c(c1)OCCO2	-75	1	-1	-14	-21	nt	nt	nt	nt	nt
CNC(=O)N/N=C(\N)c1ccccn1	3	-5	-1	-4	-14	nt	nt	nt	nt	nt
CC(C)C(=O)N1CCN(c2ccccc2NC(=O)c2ccco2)CC1	10	-9	4	2	103*	-7	-6	-7	2	3
SMILES	SENP8 block-1	SENP7 block	HSP90 refold inh	SENP8 block-2	SENP6 inh	SENP8 confirm	SENP6 confirm	SENP7 confirm	Casp3 SENP sel	Luc interf
CCCc1[nH]nc2c1C(CCc1ccccc1)C(C#N)=C(N)O2 (configuration not stated)	-46	-6	0	-8	-13	nt	nt	nt	nt	nt
CC(=O)c1c(C)[nH]c(C(=O)Nc2nc(-c3ccc(Cl)cc3)cs2)c1C	-113	-9	-5	-9	-21	nt	nt	nt	nt	nt
COc1ccc(/C=C/c2cc(C(=O)O)c3ccccc3n2)cc1	-438	55*	2	69*	-3	-24	-3	2	-3	7
Cc1cccc(C(=O)Nc2ccc(O)cc2C(=O)O)c1	13	77*	-2	88*	93*	88*	90*	100*	95*	91*
O=c1oc2ccccc2cc1-c1nc2c(s1)CCCC2	-315	99*	12	94*	48	-4	44	100*	84*	12
COc1ccc(C2CC(=O)c3cnc(NC(=O)c4cccc(OC)c4)nc3C2)cc1 (configuration not stated)	13	2	0	-6	-7	nt	nt	nt	nt	nt
CC(=O)n1ccnc1	5	-1	-5	1	-18	nt	nt	nt	nt	nt
COc1ccc(/C(C)=N/N2CCCCC2)c(O)c1	13	8	2	-3	-8	nt	nt	nt	nt	nt
C(=N\Nc1nc2ccccc2s1)/c1ccccn1	nt	100*	86*	97*	97*	100*	101*	104*	99*	40
Cc1cc(=O)[nH]c(N/N=C/c2cccs2)n1	7	-6	-4	-13	0	nt	nt	nt	nt	nt
Cn1c(-c2ccc(Br)o2)nc2cc(Br)ccc21	-33	83*	5	85*	95*	8	90*	91*	89*	38
CC(=O)N(C)c1ccc(NC(=O)/C=C/c2ccccc2Cl)cc1	22	2	1	-7	-4	nt	nt	nt	nt	nt
CCCN1C(=O)c2ccc(C(=O)Nc3ccccc3C(=O)O)cc2C1=O	18	16	1	79*	89*	86*	85*	97*	44	89*
CCOc1ccc(CN(C)C(=O)CNC(=O)Cc2cccc3ccccc23)cc1	12	-1	7	4	-17	nt	nt	nt	nt	nt
CS(=O)CSc1nc2c(cc1C#N)CCCC2 (configuration not stated)	0	8	-1	0	-5	nt	nt	nt	nt	nt
O=C(O)c1ccc(-c2sc(Nc3ccccc3)n[n+]2-c2ccc(F)cc2)cc1	-4	8	3	12	14	nt	nt	nt	nt	nt
Cc1ccc(C2(C)NC(=O)N(CC(=O)Nc3ccccc3N3CCCC3)C2=O)cc1 (configuration not stated)	11	1	nt	1	12	nt	nt	nt	nt	nt

Source: PubChem (several laboratories)
